An excerpt weighted towards active compounds, which were near 21% of everything screened.
Shiga toxin inh = Shiga toxin inhibition; Vero cells, Shiga toxin protein synthesis inhibition reporter; hit rate 9.2% among 290,000; inhibition, % at 38.7 µM; AID 2315; in the data active = inhibition mostly above about 28%, no sharp cut-off; inactive = mostly below about 43%; also: 0% is about no effect
Pf growth 96h = P. falciparum growth inhibition at 96 hours | P. falciparum luciferase reporter growth, 96 h | AID 504834 | hit rate 6.9% among 320,000 | Potency, µM (titrated, usually from 28.7 µM), for the others: top-dose activity change, negative = inhibition, usual class: inhibitors; also: potency is read from the fitted curve at half-maximal effect; % is scaled to controls: 0 for no effect and ±100 for the full control effect
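Readout is luminescence from an integrated firefly luciferase in P. falciparum. Red cells, 2% hematocrit and 0.05% parasitemia final, were cultured with compound through two parasite generations (96 hours) at 37 C, 5% CO2.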
NS1 inh = influenza NS1 inhibition; Potency, µM (doses to about 46.1 µM), without a hit: top-dose activity, positive = more growth; hit rate 0.4% among 270,000; AID 2326; calls by dose curve; also: potency is read from the fitted curve at half-maximal effect; actives are rising curves; nearly all actives have a fitted effect of over 50% in size
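Compounds were scored for reversing the slow growth caused by influenza A NS1 in S. cerevisiae, measured by optical density at 600 nm. Assay medium contained 2% galactose at pH 6.0; NS1-free yeast of the same strain were the positive control.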
Pf growth 48h = P. falciparum growth inhibition at 48 hours (one generation) | P. falciparum luciferase growth in erythrocytes, 48 h | hit rate 5.9% among 310,000 | Potency, µM (highest dose often 28.7 µM), for the others: top-dose activity change, negative = inhibition, usual class: inhibitors; also: potency is read from the fitted curve at half-maximal effect; % is scaled to controls: 0 for no effect and ±100 for the full control effect
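Luciferase-expressing P. falciparum in infected erythrocytes (2% hematocrit, 0.1% parasitemia final) in RPMI 1640/0.5% Albumax were exposed to compound for 48 hours at 37 C, 5% CO2; growth read as luminescence.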
CHX counter-1 = counter-screen for Shiga toxin inhibitors: cycloheximide protein synthesis inhibition; max response, %; AID 2314; hit rate 12% among 300,000; cell reporter, cycloheximide protein synthesis inhibition counterscreen; in the data active = max response mostly above about 13%, no sharp cut-off; inactive = mostly below about 14%; also: read at 38.3 µM for the half of the compounds with a filed dose; 0% is about no effect
Sm TGR inh = S. mansoni TGR enzyme inhibition. Q962Y6. purified TGR, DTNB reduction, TNB absorbance 405 nm. Potency, µM (doses to about 114 µM), for the others: at the top dose activity change, negative = inhibition, usual class: inhibitors. hit rate 3% among 360,000. AID 485364; also: potency is read from the fitted curve at half-maximal effect; % is scaled to controls: 0 for no effect and ±100 for the full control effect; nearly all actives have a fitted effect of over 60% in size
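First, TGR (20 nM dispensed) and NADPH were mixed with compound. Second, a 15 min room-temperature incubation followed. Third, further NADPH and then DTNB were added to start the reaction. Finally, TNB absorbance was monitored kinetically.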
CHX counter-2 = affects protein synthesis reporter in cycloheximide counter-screen | Potency, µM (titrated, usually from 38.3 µM), inactives show top-dose activity (activation), most hits filed as activators | hit rate 3% among 510 | shares compounds with Shiga toxin inh | Cycloheximide counterscreen, protein synthesis reporter, Shiga toxin assay; calls by dose curve; also: potency is read from the fitted curve at half-maximal effect; 0% is about no effect
An asterisk follows results filed as active; [ ] = another dose, or the depositor's remark. Unless noted, calls follow the shape of the dose curve; as a rule, active = well fitted curve in the direction sought with a large enough effect; inconclusive = small, poorly fitted or top-dose-only effect, or another doubt; inactive = no such curve, though single readings can be large; an effect the other way counts as inactive or inconclusive.

`O=C1CCC([N+](=O)[O-])C(c2cccc(Cl)c2Cl)N1` (centres undefined) gave Shiga toxin inh 4, Pf growth 96h -12%, NS1 inh -1%, CHX counter-1 -4 and Sm TGR inh 4%.
For O=C(Sc1cccc2cccnc12)c1ccccc1Br the results were Shiga toxin inh 41*, Pf growth 96h 4.7µM*, NS1 inh -60%, Pf growth 48h 1.3µM*, CHX counter-1 8, Sm TGR inh -19% and CHX counter-2 9%.
For Cc1ccc(N/C(C(Cl)=C(Cl)Cl)=C(/Cl)[N+](=O)[O-])c(C)c1 the results were Shiga toxin inh 23*, Pf growth 96h inconclusive, NS1 inh -86%, Pf growth 48h inconclusive, CHX counter-1 9, Sm TGR inh 7.9µM* and CHX counter-2 -2%.
Screening Cc1cccc2sc(NC(=O)C3CCN(S(=O)(=O)c4cc([N+](=O)[O-])ccc4Cl)CC3)nc12 returned Shiga toxin inh 12, Pf growth 96h inconclusive, NS1 inh 24%, Pf growth 48h -20%, CHX counter-1 17 and Sm TGR inh -34%.
For COc1ccc(NC(=O)Nc2cccc3ccccc23)c(OC)c1 the results were Shiga toxin inh -3, Pf growth 96h inconclusive, NS1 inh 18%, Pf growth 48h 122%, CHX counter-1 -1 and Sm TGR inh 0%.
Screening Cc1cc(C)n(-c2nc3c(c(=O)[nH]c(=O)n3C)n2Cc2cccc(Br)c2)n1 returned Shiga toxin inh 84*, Pf growth 96h 3%[5.75 µM], NS1 inh 0%, Pf growth 48h inconclusive, CHX counter-1 4, Sm TGR inh 2% and CHX counter-2 -3%.
NC(=O)c1ccccc1N/C=C1\CCCCC1=O was read as Shiga toxin inh 34, Pf growth 96h inconclusive, NS1 inh 4%, Pf growth 48h 19%, CHX counter-1 -3 and Sm TGR inh -12%.
For Cn1c(CN2CCCCC2)nc2cc(NC(=O)c3ccc(Cl)cc3)ccc21 the results were Shiga toxin inh 27*, Pf growth 96h -7%, NS1 inh -14%, Pf growth 48h inconclusive, CHX counter-1 2, Sm TGR inh 2% and CHX counter-2 6%.
COc1ccc(Cc2noc(CN3CCCN(Cc4ccc(F)cc4)CC3)n2)cc1OC was read as Shiga toxin inh -1, Pf growth 96h 33%, NS1 inh -1%, Pf growth 48h -14%, CHX counter-1 9 and Sm TGR inh inconclusive.
CCOC(=O)c1[nH]c2ccc(OC)cc2c1NC(=O)C(C)N1CCC2(CC1)OCCO2 (centres undefined) was read as Shiga toxin inh 49*, Pf growth 96h 63%, NS1 inh -6%, Pf growth 48h inconclusive, CHX counter-1 5, Sm TGR inh -1% and CHX counter-2 -1%.
CCC(C)(O)c1[nH]c2ccc(C(F)(F)F)cc2c1C (centres undefined) was read as Shiga toxin inh 18*, Pf growth 96h 19%, NS1 inh -56%, Pf growth 48h -26%, CHX counter-1 -3, Sm TGR inh -10% and CHX counter-2 1%.
For COc1ccc(C2CC(c3ccccc3)=NN2c2ccc(S(N)(=O)=O)cc2)cc1OC (centres undefined) the results were Shiga toxin inh -11, Pf growth 96h inconclusive, NS1 inh 14%, Pf growth 48h inconclusive, CHX counter-1 7 and Sm TGR inh 1%.
Cc1ccc(OCC(=O)NNC(=O)CCC(=O)Nc2ccc(C)cc2C)cc1 was read as Shiga toxin inh 35*, Pf growth 96h 13%, NS1 inh -13%, Pf growth 48h 30%, CHX counter-1 -2, Sm TGR inh 0% and CHX counter-2 -1%.
`CCCCn1c(SCC(=O)c2ccccc2)nc2c1c(=O)[nH]c(=O)n2C` gave Shiga toxin inh 16*, Pf growth 96h 13%, NS1 inh 1%, Pf growth 48h -6%, CHX counter-1 -1, Sm TGR inh -6% and CHX counter-2 0%.
Screening CCOC(=O)Nc1ccc2c(c1)Nc1ccccc1S2 returned Shiga toxin inh 31*, NS1 inh -11%, Pf growth 48h 47%, CHX counter-1 17, Sm TGR inh -23% and CHX counter-2 2%.
Screening O=C(c1cnccn1)N1CCc2ccccc2C1 returned Shiga toxin inh 24, Pf growth 96h -17%, Pf growth 48h 1%, CHX counter-1 1 and Sm TGR inh -4%.
COc1ccc(OC)c(S(=O)(=O)Nc2ccc3c(c2)C(=O)OC3)c1 was read as Shiga toxin inh 10, Pf growth 96h 16%, NS1 inh 0%, Pf growth 48h -1%, CHX counter-1 -2 and Sm TGR inh -4%.
Screening Cc1ccc(CNC(=O)CCCn2nc(C)n3c(cc4sccc43)c2=O)cc1 returned Sm TGR inh -2%.
Screening CCOc1ccc(S(=O)(=O)Nc2ccc3c(c2)n(C)c(=O)n3C)cc1 returned Shiga toxin inh 92*, Pf growth 96h 23%, NS1 inh 4%, Pf growth 48h -18%, CHX counter-1 -3, Sm TGR inh 0% and CHX counter-2 -1%.
Screening Cc1ccc(NC(=O)c2c(C(F)(F)F)nn(C)c2Cl)cc1C returned Shiga toxin inh 29*, Pf growth 96h 72%, NS1 inh 1%, Pf growth 48h 42%, CHX counter-1 -2, Sm TGR inh 0% and CHX counter-2 -2%.
Fc1ccccc1Cc1noc(CN2CCN(c3ccc(Cl)cn3)CC2)n1 was read as Shiga toxin inh 0, Pf growth 96h inconclusive, NS1 inh -5%, Pf growth 48h 37%, CHX counter-1 1 and Sm TGR inh 6%.
Screening COc1cccc(OCC(O)CN2CCOCC2)c1 (centres undefined) returned Shiga toxin inh 9, Pf growth 96h inconclusive, NS1 inh 4%, Pf growth 48h inconclusive, CHX counter-1 6 and Sm TGR inh -5%.
Cc1c(C(=O)Nc2nc3ccccc3[nH]2)oc2ccc(Br)cc12 was read as Shiga toxin inh 14*, Pf growth 96h -102%, NS1 inh 0%, Pf growth 48h -16%, CHX counter-1 12, Sm TGR inh -1% and CHX counter-2 10µM*.
Cc1nn2c(C)c(C(=O)NC(C)c3ccccc3)cnc2c1-c1ccc(F)cc1 (centres undefined) was read as Sm TGR inh 6%.
For CCCC[C@@H]1C[C@H]1[C@@H](NC(=O)c1ccco1)c1ccc(Cl)cc1 the results were Shiga toxin inh 84*, Pf growth 96h inconclusive, NS1 inh -77%, Pf growth 48h inconclusive, CHX counter-1 12, Sm TGR inh -12% and CHX counter-2 2%.
O=C(O)c1cc(S(=O)(=O)Nc2ccc(OCc3ccccc3)cc2)ccc1Br was read as Shiga toxin inh 40*, Pf growth 96h 41%, NS1 inh 28%, Pf growth 48h 21%, CHX counter-1 10, Sm TGR inh -4% and CHX counter-2 inconclusive.

Bioassay records as filed in PubChem BioAssay.
